ChEMBL document CHEMBL1961873, “Compounds: GSK PKIS; Assays: Nanosyn kinase panel” (2012)

What was measured:
[1] = target: Mitogen-activated protein kinase 3 (Homo sapiens) (UniProt P27361); details: at 1 µM;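 also: values are mean percent inhibition of MAPK3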
[2] = target: SRSF protein kinase 3 (Homo sapiens) (UniProt Q9UPE1); details: at 0.1 µM
[3] = target: SRSF protein kinase 3 (Homo sapiens) (UniProt Q9UPE1); details: at 1 µM
[4] = target: Mitogen-activated protein kinase 14 (Homo sapiens) (UniProt Q16539); details: at 0.1 µM
Mitogen-activated protein kinase 14 (Homo sapiens), sequence (Q16539 whole entry): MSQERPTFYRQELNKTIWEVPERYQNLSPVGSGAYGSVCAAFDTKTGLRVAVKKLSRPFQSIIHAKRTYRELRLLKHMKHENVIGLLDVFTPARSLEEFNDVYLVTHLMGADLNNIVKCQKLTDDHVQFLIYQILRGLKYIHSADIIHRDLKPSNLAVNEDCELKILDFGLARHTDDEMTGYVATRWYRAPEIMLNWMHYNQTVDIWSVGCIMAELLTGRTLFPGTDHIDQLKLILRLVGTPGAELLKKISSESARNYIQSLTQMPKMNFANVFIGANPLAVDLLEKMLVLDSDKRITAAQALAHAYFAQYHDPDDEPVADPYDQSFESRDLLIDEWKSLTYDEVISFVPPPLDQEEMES

[5] = target: Mitogen-activated protein kinase 14 (Homo sapiens) (UniProt Q16539); details: at 1 µM
[6] = target: Mitogen-activated protein kinase 11 (Homo sapiens) (UniProt Q15759); details: at 0.1 µM
Mitogen-activated protein kinase 11 (Homo sapiens), sequence (Q15759 whole entry): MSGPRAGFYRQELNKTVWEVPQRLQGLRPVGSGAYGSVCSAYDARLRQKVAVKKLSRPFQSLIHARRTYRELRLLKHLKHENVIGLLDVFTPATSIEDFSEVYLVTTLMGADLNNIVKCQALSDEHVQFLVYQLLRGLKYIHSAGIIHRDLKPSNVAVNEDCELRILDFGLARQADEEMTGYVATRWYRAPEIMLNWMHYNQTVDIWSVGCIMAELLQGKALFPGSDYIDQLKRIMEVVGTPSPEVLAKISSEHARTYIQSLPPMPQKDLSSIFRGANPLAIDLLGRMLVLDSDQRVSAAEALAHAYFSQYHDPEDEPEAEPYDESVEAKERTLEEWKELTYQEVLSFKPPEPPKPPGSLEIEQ

[7] = target: Mitogen-activated protein kinase 11 (Homo sapiens) (UniProt Q15759); details: at 1 µM
[8] = target: T1, Mitogen-activated protein kinase 13 (Homo sapiens) (UniProt O15264); details: at 0.1 µM
T1 sequence (whole entry): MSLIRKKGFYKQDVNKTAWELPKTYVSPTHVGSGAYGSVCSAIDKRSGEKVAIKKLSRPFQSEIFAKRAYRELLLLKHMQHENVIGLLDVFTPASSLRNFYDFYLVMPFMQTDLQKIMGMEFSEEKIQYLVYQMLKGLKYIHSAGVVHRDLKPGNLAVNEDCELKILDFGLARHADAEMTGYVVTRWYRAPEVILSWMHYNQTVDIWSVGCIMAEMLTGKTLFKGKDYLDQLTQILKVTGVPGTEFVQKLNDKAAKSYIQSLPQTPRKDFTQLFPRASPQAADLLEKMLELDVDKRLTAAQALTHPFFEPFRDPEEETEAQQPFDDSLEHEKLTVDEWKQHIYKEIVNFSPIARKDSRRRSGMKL

[9] = target: T1, Mitogen-activated protein kinase 13 (Homo sapiens); details: at 1 µM
[10] = target: T2, Mitogen-activated protein kinase 12 (Homo sapiens) (UniProt P53778); details: at 0.1 µM
T2 sequence (whole entry): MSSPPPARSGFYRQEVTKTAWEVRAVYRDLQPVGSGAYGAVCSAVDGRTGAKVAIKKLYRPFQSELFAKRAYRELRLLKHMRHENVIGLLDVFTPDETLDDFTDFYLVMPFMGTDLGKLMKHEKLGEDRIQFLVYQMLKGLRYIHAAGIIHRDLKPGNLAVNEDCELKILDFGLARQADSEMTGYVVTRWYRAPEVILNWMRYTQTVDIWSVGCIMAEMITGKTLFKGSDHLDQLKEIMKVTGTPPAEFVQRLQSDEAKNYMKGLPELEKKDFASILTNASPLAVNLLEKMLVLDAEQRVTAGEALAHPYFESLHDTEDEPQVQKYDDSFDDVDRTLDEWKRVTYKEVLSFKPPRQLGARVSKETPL

[11] = target: T2, Mitogen-activated protein kinase 12 (Homo sapiens); details: at 1 µM
[12] = target: SRSF protein kinase 1 (Homo sapiens) (UniProt Q96SB4); details: at 0.1 µM
SRSF protein kinase 1 (Homo sapiens), sequence (Q96SB4 whole entry, canonical isoform): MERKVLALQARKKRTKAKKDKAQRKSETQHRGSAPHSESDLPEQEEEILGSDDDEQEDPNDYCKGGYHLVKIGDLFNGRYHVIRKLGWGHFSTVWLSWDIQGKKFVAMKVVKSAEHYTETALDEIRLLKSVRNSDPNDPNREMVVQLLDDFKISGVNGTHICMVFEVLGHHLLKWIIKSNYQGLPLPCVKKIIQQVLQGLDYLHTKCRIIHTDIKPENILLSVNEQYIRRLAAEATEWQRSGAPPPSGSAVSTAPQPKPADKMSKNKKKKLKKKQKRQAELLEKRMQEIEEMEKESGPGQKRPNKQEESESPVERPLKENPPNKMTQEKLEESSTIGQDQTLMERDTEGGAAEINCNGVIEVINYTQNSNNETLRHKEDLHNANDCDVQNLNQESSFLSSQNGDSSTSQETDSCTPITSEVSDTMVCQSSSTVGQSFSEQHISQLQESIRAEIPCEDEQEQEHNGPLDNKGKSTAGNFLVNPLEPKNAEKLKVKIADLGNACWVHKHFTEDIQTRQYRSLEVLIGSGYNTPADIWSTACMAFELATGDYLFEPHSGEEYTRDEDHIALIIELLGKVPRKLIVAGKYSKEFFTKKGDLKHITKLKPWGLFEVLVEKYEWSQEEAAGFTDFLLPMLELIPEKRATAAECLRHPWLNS

[13] = target: SRSF protein kinase 1 (Homo sapiens) (UniProt Q96SB4); details: at 1 µM
[14] = target: Phosphatidylinositol 4,5-bisphosphate 3-kinase catalytic subunit alpha isoform (Homo sapiens) (UniProt P42336); details: at 0.1 µM
Phosphatidylinositol 4,5-bisphosphate 3-kinase catalytic subunit alpha isoform (Homo sapiens), sequence (P42336 whole entry, canonical isoform): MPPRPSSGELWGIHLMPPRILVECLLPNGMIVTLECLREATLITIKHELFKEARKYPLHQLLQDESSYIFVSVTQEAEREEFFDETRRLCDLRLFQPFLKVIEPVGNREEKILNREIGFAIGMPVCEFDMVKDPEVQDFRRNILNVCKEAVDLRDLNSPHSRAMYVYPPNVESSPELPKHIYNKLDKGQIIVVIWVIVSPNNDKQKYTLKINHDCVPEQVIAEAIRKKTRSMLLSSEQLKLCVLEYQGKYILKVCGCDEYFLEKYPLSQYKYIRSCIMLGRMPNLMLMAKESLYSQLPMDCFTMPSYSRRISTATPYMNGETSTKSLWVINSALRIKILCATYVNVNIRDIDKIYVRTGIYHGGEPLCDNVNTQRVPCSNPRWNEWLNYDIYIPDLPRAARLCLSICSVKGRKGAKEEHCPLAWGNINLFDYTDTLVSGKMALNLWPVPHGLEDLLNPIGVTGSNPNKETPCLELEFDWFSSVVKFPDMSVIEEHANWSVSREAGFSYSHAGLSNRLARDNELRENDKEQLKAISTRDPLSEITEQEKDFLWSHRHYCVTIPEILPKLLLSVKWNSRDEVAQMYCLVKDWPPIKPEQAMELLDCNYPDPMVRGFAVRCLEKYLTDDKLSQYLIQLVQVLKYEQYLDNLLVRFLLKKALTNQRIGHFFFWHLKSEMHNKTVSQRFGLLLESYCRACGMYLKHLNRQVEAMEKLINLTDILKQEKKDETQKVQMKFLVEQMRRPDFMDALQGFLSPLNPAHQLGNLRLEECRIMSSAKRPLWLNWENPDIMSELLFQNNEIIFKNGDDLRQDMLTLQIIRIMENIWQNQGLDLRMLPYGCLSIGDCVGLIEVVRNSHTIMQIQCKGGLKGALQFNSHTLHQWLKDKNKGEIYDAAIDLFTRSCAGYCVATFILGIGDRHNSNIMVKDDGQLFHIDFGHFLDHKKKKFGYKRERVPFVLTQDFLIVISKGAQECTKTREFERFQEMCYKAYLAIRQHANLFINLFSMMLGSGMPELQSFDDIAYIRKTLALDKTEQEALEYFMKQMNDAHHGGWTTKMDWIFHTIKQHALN

[15] = target: Phosphatidylinositol 4,5-bisphosphate 3-kinase catalytic subunit alpha isoform (Homo sapiens) (UniProt P42336); details: at 1 µM
[16] = target: T3, Phosphatidylinositol 4,5-bisphosphate 3-kinase catalytic subunit delta isoform (Homo sapiens) (UniProt O00329); details: at 0.1 µM
T3 sequence (whole entry): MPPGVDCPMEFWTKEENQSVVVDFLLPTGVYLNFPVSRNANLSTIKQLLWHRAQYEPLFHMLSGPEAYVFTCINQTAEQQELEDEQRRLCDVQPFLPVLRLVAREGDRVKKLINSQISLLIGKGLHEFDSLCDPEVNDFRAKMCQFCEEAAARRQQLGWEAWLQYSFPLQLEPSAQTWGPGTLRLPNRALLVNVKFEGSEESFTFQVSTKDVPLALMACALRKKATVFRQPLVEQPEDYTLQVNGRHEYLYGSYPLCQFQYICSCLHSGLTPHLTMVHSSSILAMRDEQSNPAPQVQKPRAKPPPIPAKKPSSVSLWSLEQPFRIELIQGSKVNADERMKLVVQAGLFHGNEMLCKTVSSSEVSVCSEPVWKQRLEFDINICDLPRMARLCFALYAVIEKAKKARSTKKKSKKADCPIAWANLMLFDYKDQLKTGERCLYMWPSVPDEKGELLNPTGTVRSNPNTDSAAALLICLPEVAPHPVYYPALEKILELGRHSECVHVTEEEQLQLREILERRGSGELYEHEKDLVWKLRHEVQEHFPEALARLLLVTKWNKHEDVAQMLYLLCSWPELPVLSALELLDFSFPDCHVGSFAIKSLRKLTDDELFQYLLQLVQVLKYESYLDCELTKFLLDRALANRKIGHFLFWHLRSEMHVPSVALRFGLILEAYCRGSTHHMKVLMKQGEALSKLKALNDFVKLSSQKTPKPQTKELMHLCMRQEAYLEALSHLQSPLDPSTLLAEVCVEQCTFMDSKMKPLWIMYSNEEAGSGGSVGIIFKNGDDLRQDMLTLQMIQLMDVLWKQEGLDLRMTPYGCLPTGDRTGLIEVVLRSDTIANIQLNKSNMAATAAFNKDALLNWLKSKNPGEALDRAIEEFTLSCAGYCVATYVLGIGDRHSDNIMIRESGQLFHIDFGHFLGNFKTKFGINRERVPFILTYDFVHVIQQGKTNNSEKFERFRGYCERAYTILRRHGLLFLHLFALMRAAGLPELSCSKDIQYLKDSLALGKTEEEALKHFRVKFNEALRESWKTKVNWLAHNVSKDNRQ

[17] = target: T3, Phosphatidylinositol 4,5-bisphosphate 3-kinase catalytic subunit delta isoform (Homo sapiens); details: at 1 µM
[18] = target: Phosphatidylinositol 4-kinase beta (Homo sapiens) (UniProt Q9UBF8); details: at 0.1 µM
Phosphatidylinositol 4-kinase beta (Homo sapiens), sequence (Q9UBF8 2-816 limits assumed): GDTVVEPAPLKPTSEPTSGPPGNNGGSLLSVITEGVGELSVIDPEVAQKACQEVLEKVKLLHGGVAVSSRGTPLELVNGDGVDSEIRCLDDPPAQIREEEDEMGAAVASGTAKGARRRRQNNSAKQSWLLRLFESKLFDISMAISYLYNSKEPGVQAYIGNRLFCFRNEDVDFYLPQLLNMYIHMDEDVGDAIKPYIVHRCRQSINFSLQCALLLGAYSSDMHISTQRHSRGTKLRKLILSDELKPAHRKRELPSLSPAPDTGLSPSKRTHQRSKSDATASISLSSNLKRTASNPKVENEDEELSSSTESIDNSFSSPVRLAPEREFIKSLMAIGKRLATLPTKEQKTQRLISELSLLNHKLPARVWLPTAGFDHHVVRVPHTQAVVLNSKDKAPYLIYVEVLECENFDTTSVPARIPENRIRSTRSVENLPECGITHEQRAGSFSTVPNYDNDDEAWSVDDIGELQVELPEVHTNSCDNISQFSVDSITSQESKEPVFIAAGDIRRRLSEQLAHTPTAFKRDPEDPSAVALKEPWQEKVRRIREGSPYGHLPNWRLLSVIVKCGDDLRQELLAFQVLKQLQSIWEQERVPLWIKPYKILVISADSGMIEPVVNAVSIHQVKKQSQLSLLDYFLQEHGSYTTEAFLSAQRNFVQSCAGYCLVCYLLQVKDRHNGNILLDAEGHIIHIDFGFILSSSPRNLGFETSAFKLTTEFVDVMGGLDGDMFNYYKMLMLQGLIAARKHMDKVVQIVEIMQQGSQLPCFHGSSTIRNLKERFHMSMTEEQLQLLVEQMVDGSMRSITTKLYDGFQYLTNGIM

[19] = target: Phosphatidylinositol 4-kinase beta (Homo sapiens) (UniProt Q9UBF8); details: at 1 µM
[20] = target: Sphingosine kinase 1 (Homo sapiens) (UniProt Q9NYA1); details: at 0.1 µM;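 also: mean percent inhibition of SPHK1 activity, measured within the GSK PKIS screening panel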
Sphingosine kinase 1 (Homo sapiens), sequence (Q9NYA1 whole entry): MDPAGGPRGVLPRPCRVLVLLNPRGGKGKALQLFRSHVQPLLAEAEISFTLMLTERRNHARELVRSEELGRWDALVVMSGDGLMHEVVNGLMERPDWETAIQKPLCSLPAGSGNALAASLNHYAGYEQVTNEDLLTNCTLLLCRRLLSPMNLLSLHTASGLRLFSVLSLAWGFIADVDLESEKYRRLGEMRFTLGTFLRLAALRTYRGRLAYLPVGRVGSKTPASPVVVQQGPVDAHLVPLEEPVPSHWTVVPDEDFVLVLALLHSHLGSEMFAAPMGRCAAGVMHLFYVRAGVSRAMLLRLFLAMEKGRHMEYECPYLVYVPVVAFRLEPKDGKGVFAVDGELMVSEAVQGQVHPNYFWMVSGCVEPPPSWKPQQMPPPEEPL

Mitogen-activated protein kinase 3 (Homo sapiens), sequence (P27361 whole entry): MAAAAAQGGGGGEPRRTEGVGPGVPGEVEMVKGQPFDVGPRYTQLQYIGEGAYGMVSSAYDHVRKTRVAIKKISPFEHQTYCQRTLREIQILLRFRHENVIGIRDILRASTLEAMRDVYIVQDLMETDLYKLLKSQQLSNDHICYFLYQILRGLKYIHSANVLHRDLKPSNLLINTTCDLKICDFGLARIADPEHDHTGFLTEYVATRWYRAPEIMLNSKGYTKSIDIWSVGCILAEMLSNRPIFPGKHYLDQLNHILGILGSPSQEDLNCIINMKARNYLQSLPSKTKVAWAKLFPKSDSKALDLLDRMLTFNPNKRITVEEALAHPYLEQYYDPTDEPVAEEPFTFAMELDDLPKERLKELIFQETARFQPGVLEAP
SRSF protein kinase 3 (Homo sapiens), sequence (Q9UPE1 whole entry): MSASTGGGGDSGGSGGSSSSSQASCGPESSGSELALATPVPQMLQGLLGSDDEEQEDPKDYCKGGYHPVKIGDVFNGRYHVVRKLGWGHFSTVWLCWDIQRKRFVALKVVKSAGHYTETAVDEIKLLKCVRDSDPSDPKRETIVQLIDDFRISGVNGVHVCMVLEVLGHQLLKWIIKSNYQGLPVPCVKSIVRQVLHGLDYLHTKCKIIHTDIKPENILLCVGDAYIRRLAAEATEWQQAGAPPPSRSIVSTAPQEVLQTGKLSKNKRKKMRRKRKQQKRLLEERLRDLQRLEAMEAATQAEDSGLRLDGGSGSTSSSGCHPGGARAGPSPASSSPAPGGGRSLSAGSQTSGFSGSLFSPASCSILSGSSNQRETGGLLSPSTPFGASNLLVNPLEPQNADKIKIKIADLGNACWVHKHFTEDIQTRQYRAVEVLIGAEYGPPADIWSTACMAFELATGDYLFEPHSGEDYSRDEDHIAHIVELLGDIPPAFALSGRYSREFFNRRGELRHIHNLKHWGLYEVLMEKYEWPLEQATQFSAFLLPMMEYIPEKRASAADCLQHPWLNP

| Structure (SMILES) | inhibition [1] | inhibition [2] | inhibition [3] | inhibition [4] | inhibition [5] | inhibition [6] | inhibition [7] | inhibition [8] | inhibition [9] | inhibition [10] | inhibition [11] | inhibition [12] | inhibition [13] | inhibition [14] | inhibition [15] | inhibition [16] | inhibition [17] | inhibition [18] | inhibition [19] | inhibition [20] |
| --- | --- | --- | --- | --- | --- | --- | --- | --- | --- | --- | --- | --- | --- | --- | --- | --- | --- | --- | --- | --- |
| CS(=O)(=O)CCNCc1ccoc1-c1ccc2ncnc(Nc3ccc(OCc4ccccc4)cc3)c2c1 | 1.25% | -1.87% | -1.49% | 2.69% | 0.9% | 2.25% | 1.9% | 0.46% | -0.76% | 0.71% | 0.43% | -0.09% | -1.85% | 1.09% | 2.87% | 0.63% | 4.62% | 9.16% | -0.68% | 0.65% |
| O=C(O[C@H]1CN[C@H](C#Cc2cc3ncnc(Nc4ccc5c(ccn5Cc5cc(F)ccc5F)c4)c3s2)C1)N1CCOCC1 | 2.72% | -1.71% | -2.33% | 5.28% | 8.23% | 3.16% | 5.47% | 2.39% | 5.7% | 3.21% | 3.26% | -2.77% | -4.63% | 3.72% | 9.95% | 2.02% | 7.62% | -3.81% | -0.39% | 3.05% |
| CS(=O)(=O)Nc1ccc(-c2cc(-c3ccccc3)cc(C(N)=O)c2N)cc1 | 2.24% | -1.51% | -0.01% | 1.19% | 0.84% | 1.8% | 0.17% | 1.96% | 0.64% | 0.99% | 1.43% | -1.01% | -1.76% | 3.24% | 3.21% | 3.22% | 3.77% | 0.42% | -0.01% | -1.73% |
| COc1cccc(-n2ncc3c(N/N=C/c4ccc(C(=O)NCCN(C)C)cc4)ncnc32)c1 | 2.75% | 1.28% | 0.91% | 2.36% | 11.8% | 0.2% | 3.19% | 3.46% | 23.5% | 4.06% | 4.67% | -1.63% | -2.59% | 2.48% | 20.2% | 4.52% | 16.3% | -3.13% | 5.75% | 5.89% |
| CCCNc1cccc(-n2ncc3c(N/N=C/c4ccncc4)ncnc32)c1 | 3.62% | -0.81% | 0.97% | 1.81% | 7.62% | 4.76% | 25.5% | 0.94% | 3.1% | 0.51% | 0.33% | 0.43% | 3.51% | 1.36% | 3.81% | 3.31% | 14.7% | 5.69% | 4.32% | 0.21% |
| CCn1c(-c2nonc2N)nc2cncc(C(=O)NCCNC)c21 | 5.7% | -3.21% | -0.69% | 7.83% | 6.55% | 4.08% | 3.55% | 5.75% | 5.07% | 3.86% | 4.44% | -1.97% | -2.66% | 4.3% | 2.53% | 0.31% | 1.82% | 1.26% | 0.69% | 0.59% |
| CS(=O)(=O)CCNCc1ccc(-c2ccc3ncnc(Nc4ccc(OCc5cccc(C(F)(F)F)c5)cc4)c3c2)o1 | 5% | -2.18% | -0.47% | 11.9% | 13.9% | 1.8% | 5.06% | 5.4% | 5.66% | 3.43% | 6.4% | -2% | -2.32% | 4.42% | 4.38% | 0.9% | 1.81% | 0.98% | -0.43% | 1.49% |
| CCS(=O)(=O)c1ccc(OC)c(Nc2ncc(-c3cccc(F)c3)o2)c1 | 5.09% | -2.3% | 0.15% | 13.4% | 14.9% | 4.8% | 7.52% | 5.58% | 5.36% | 3.31% | 4.78% | -0.63% | 0.45% | 5.95% | 5.75% | 2.23% | 4.91% | 0.49% | -1.64% | -1.2% |
| CC1=C(C(=O)Nc2ccc3[nH]nc(C)c3c2)C(c2ccc(C(F)(F)F)cc2)CC(=O)N1 (stereo not given) | 19.7% | 1.18% | -0.95% | 1.31% | 5.28% | -0.15% | 0.38% | 1.19% | 6.03% | -4.7% | 2.82% | -1.2% | -2.95% | 2.05% | 2.21% | 2.89% | 3.84% | 4.33% | -1.82% | 0.96% |
| CNC(=O)c1cncc(/C=C/c2ccccc2C)c1 | 4.66% | -0.87% | 3.21% | 3.76% | 6.09% | 4.82% | 7.21% | 4.01% | 3.77% | 1.29% | 1.72% | -0.49% | 2.3% | 2.18% | 2.76% | 1.24% | 0.42% | -3.61% | 7.59% | 0.67% |
| Cc1cc(O)cc(C)c1/C=C/c1cncc(C(=O)OC(C)(C)C)c1 | 5.66% | -1.96% | -3.77% | 5.49% | 6.26% | 1.86% | 5.95% | 2.17% | 1.43% | 2.88% | 1.7% | -1.51% | 0.59% | 5.51% | 7.91% | 5.19% | 6.21% | 1.7% | 3.49% | 2.8% |
| COc1c(C(N)=O)cc(-c2ccc(Cl)cc2)cc1-c1ccc(S(N)(=O)=O)cc1 | 5.76% | 2.9% | 0.68% | 8.26% | 10.3% | 4.78% | 4.22% | 4.33% | 6.61% | 4.27% | 5.43% | -3.03% | -1.89% | 4.8% | 2.59% | 0.32% | 1.67% | 0.85% | 3.11% | 0.56% |
